# Screening results deposited in PubChem by National Center for Advancing Translational Sciences (NCATS).
# An excerpt weighted towards active compounds, which were near 0.43% of everything screened.
# GAA glycogen = qHTS Assay for Inhibitors and Activators of Human alpha-Glucosidase Cleavage of Glycogen; recombinant GAA, glycogen substrate, Amplex Red glucose oxidase fluorescence; Lysosomal alpha-glucosidase (Homo sapiens), P10253; AID 2100, 2009; Potency, µM (series often up to 76.4 µM), for the others: at the top dose activity change, negative = inhibition, most hits filed as inhibitors; 300,000 compounds, 0.38% hits;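 also: potency is read from the fitted curve at half-maximal effect; 0% = full enzyme reaction and -100% = no-enzyme basal signal; the screen sought inhibitors and activators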
#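 Natural-substrate format: glycogen cleavage by 4 nM human enzyme, glucose read by Amplex Red coupling (Ex 573, Em 610 nm). Normalized to enzyme and no-enzyme controls.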
# GAA spleen mod = qHTS Assay for Inhibitors and Activators of Human alpha-Glucosidase From Spleen Homogenate; Lysosomal alpha-glucosidase (Homo sapiens), P10253; human spleen homogenate, 4-MU-alpha-glucoside fluorescence; Potency, µM (top dose mostly 79.9 µM), without a hit: top-dose activity change, negative = inhibition, usual class: inhibitors; 240,000 compounds, 0.006% hits;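 also: potency is read from the fitted curve at half-maximal effect; 0% = enzyme with vehicle and -100% = no enzyme basal signal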
#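 Enzyme source: human spleen homogenate, 1 ug/well. Buffer 50 mM citric acid/K phosphate pH 5.0, 0.01% Tween-20. 4-MU-alpha-glucoside 1 mM; 37 C x 40 min; NaOH/glycine stop; fluorescence.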
# GLA inh pH 4.5 = qHTS Assay for Inhibitors of Human alpha-Galactosidase at pH 4.5. Alpha-galactosidase A (Homo sapiens), P06280. purified enzyme, 4-MU-alpha-Gal fluorescence, pH 4.5. activity change, negative = inhibition, % at 105 µM. 230,000 tested, under 10 active;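 also: 0% = full activity with enzyme and -100% = basal without enzyme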
# GAA inhib = qHTS Assay for Inhibitors of Human alpha-Glucosidase as a Potential Chaperone Treatment of Pompe Disease; Lysosomal alpha-glucosidase (Homo sapiens), P10253; purified human GAA, 4-MU-alpha-glucoside fluorescence; Potency, µM (series often up to 76.9 µM), without a hit: at the top dose activity change, negative = inhibition, actives largely listed as inhibitors; 200,000 compounds, 0.005% hits; AID 1466, 2008;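 also: potency is read from the fitted curve at half-maximal effect; plate controls were uninhibited enzyme wells for no effect and no-enzyme background for full effect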
#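 Human enzyme at 4 nM with 400 uM 4-methylumbelliferyl-alpha-D-pyranoside, citrate/phosphate buffer pH 5.0, 0.005% Tween-20, 20 min at room temperature. Compounds up to 77 uM. 4-MU fluorescence (Ex 365/Em 440) read after NaOH/glycine stop; AC50 from Hill fit.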
# GLA spleen mod = qHTS Assay for Inhibitors and Activators of Human alpha-Galactosidase From Spleen Homogenate | Alpha-galactosidase A (Homo sapiens), P06280 | human spleen homogenate, 4MU-alpha-Gal fluorescence, 40 min | Potency, µM (titrated, usually from 80 µM), for inactives: at the top dose activity change, negative = inhibition, actives largely listed as inhibitors | 240,000 compounds, 0.008% hits | AID 2107, 2009;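 also: potency is read from the fitted curve at half-maximal effect; 0% = enzyme with vehicle and -100% = no enzyme basal signal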
# Target sequence (P06280 32-429 limits assumed): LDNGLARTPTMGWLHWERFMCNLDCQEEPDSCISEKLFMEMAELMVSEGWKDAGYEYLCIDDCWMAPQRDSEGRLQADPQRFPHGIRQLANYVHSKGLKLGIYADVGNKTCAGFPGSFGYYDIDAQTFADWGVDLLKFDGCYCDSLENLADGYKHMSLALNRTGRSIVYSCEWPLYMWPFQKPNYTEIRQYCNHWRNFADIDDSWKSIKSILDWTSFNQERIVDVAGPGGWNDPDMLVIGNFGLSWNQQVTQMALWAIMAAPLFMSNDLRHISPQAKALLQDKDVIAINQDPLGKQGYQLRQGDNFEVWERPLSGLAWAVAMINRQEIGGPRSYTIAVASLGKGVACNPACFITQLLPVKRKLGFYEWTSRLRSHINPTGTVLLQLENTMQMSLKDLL
#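 Human spleen homogenate (1 ug) was the enzyme source, with 4-methylumbelliferyl-alpha-D-galactopyranoside (1 mM final) in pH 5.0 citrate buffer with 0.01% Tween-20. Compounds were titrated; after 40 min at 37C, NaOH/glycine stop, 4-MU fluorescence read; AC50 from Hill fits.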
# N370S GC mod = qHTS Assay for Inhibitors and Activators of N370S glucocerebrosidase as a Potential Chaperone Treatment of Gaucher Disease | N370S GC spleen homogenate, 4MU-glucoside fluorescence | Potency, µM (titrated, usually from 59.4 µM), inactives show top-dose activity change, negative = inhibition, most hits filed as inhibitors | 330,000 compounds, 0.092% hits | AID 2101, 2009;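 also: potency is read from the fitted curve at half-maximal effect; 0% = full enzyme activity and -100% = no enzyme basal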
# Starred values were filed as active, the others as inactive; ? = inconclusive; / = no result shown; [ ] = another dose, or the depositor's remark. Calls follow the shape of the dose curve; as a rule, active = well fitted curve in the direction sought with a large enough effect; inconclusive = small, poorly fitted or top-dose-only effect, or another doubt; inactive = no such curve, though single readings can be large; an effect the other way counts as inactive or inconclusive.
SMILES,GAA glycogen,GAA spleen mod,GLA inh pH 4.5,GAA inhib,GLA spleen mod,N370S GC mod
CC1CCc2c(nc3ncnn3c2N2CCN(c3ccccc3F)CC2)C1 (stereo not drawn),1%,-5%,-3,-3%,?,-3%
O=c1[nH]c2cc(Cl)c(O)cc2o1,/,1%,/,/,-6%,-3%
Cn1c(-c2cccc([N+](=O)[O-])c2)cnc1NCc1cccc([N+](=O)[O-])c1,22µM*,-4%,9,-6%,1%,-13%
O=c1cc(-c2ccc(F)cc2)[nH][nH]1,-4%,0%,8,-2%,-2%,-5%
CCC(=O)N1C2=C(c3ccccc3[C@@H]1CC(=O)Nc1ccc3ccccc3c1)[C@@H]1C(=O)N(c3ccccc3)C(=O)[C@@H]1[C@H](C)C2,/,19%[17.4 µM],-21,/,15%[17.5 µM],-5%[12.8 µM]
CCN(C(=O)CN1CCC(C)CC1)c1c(N)n(Cc2ccccc2)c(=O)[nH]c1=O,/,/,/,/,/,0%
CO[C@@H]1CC[C@@]2(C)[C@@H](CC[C@@]3(C)[C@H]2CC=C2[C@H]4CC(C)(C)[C@H](O)[C@@H](OC(C)=O)[C@]4(CO)[C@H](O)C[C@]23C)[C@@]1(C)CO (tested in a mixture with another compound),/,7%[29.1 µM],2,/,-6%[29.1 µM],-26%[21.6 µM]
COc1ccc(NC=O)c(C(=O)CCNC(C)=O)c1,/,9%,/,/,7%,1%
O=C1Cc2cc(S(=O)(=O)N3CCN(c4ccccc4)CC3)ccc2N1,2.6µM*,/,/,/,/,-7%
COc1ccc(C)cc1NC(=O)C1CCN(S(C)(=O)=O)CC1,35µM*,/,/,/,/,-1%
O=c1[nH]c(CN2CCN(CCO)CC2)nc2ccccc12,3%,-13%,6,-4%,-7%,2%
COCCNC(=O)NC1(C(F)(F)F)Oc2ccc(Cl)cc2O1 (stereo not drawn),-19%,-2%,5,-9%,-2%,16%
CCCCc1c(C)c(C#N)c2nc3ccccc3n2c1Nc1c(C)n(C)n(-c2ccccc2)c1=O,?,-3%,4,5%,7%,10%
CCN1CCCc2cc(CN(CCN3CCOCC3)C(=O)Nc3ccc(C)c(C)c3)ccc21,11µM*,-1%,1,-5%,-13%,-19%
CCOC(=O)c1[nH]c2ccc(OC)cc2c1NS(=O)(=O)c1ccc(OC)cc1OC,13µM*,-11%,2,-1%,-6%,9%
O=C(Nc1ccc(N2CCCC2)cc1)C(c1ccccc1)c1ccccc1,3%,-5%,0,-5%,-6%,-10%
CCCCC1=CC2=C(OC(C)=O)C(=O)C(C)(OC(=O)c3ccc(Cl)nc3)C(=O)C2=CO1 (stereo not drawn),/,-5%,-15,/,3%,-10%
CCOC(=O)CCN1C(=O)[C@@H]2[C@H]3C(=CC[C@H]2C1=O)C(=O)[C@H]1O[C@H]1[C@H]3O,/,-20%[17.4 µM],/,/,3%[17.5 µM],-7%[12.8 µM]
Oc1cccc(Nc2nc(-c3ccccc3Cl)nc3ccccc23)c1,-6%,/,/,/,/,1µM*
CNC(=S)NNc1nncc2ccccc12,10µM*,4%,-8,14%,2%,7%
CCOC(=O)C1CCN(c2nc3ccccc3nc2C(C#N)C(=O)NCCc2ccccc2)CC1 (stereo not drawn),14µM*,-10%,/,-5%[15.4 µM],-13%,-14%
CC1(C)C(=O)NC2=C1C(=O)C(=O)c1ccccc12,/,2%,-5,/,6%,-9%
CC(=O)c1ccc2c(c1)Nc1ccccc1S2,31µM*,-5%,-3,-2%,-10%,3%
Oc1ccc(C2Nc3cccc4cccc(c34)N2)c(O)c1,20µM*,-5%,-25,3%,8%,-4%
CC1Sc2ccc(S(=O)(=O)CCC(=O)Nc3ccc(C(C)C)cc3)cc2NC1=O (stereo not drawn),/,/,/,/,/,6.3µM*
SMILES,GAA glycogen,GAA spleen mod,GLA inh pH 4.5,GAA inhib,GLA spleen mod,N370S GC mod
COc1ccc(C(=O)COC(=O)C2CC3CCCC(C2)C3=O)cc1Br (stereo not drawn),/,/,/,/,/,0%
Cc1cc(S(=O)(=O)Nc2c(C(=O)O)[nH]c3ccccc23)ccc1F,2.2µM*,-7%,-1,2%,-13%,12%
Cc1cccc(NNC(=O)C2CCC2)c1,7.9µM*,-1%,2,/,12%,3%
Cc1ccc(NS(=O)(=O)c2cc([N+](=O)[O-])ccc2NNC(=S)Nc2cc(C)ccc2C)c(C)c1,7%,-6%,-11,-11%,-4%,?
NNC(=O)c1nc(-c2ccccc2)n2c1CCCCC2,18µM*,-8%,3,3%,2%,27%
O=S1(=O)CC(O)C(NCc2ccco2)C1 (stereo not drawn),8%,11%,0,1%,3%,5%
CCCOC(=O)NCCCN(C)C,/,2%,/,/,0%,-4%
Oc1ccc(Nc2nnc(-c3ccc(O)cc3)c3ccccc23)cc1,16µM*,1%,-2,1%,2%,?
COc1cc(C2c3sc(=O)[nH]c3SC3C(=O)N(c4ccc(C)cc4)C(=O)C32)ccc1O (stereo not drawn),11µM*,-1%,1,-9%,-4%,-11%
O=[N+]([O-])c1cc(-c2nnc(Nc3ccc(O)cc3)c3ccccc23)ccc1N1CCOCC1,16µM*,-1%,-4,-4%,-3%,?
